Values without a mark were called inactive.
How the values were obtained:
Experiment in all cases: log2 ratio of Biotin-Ahx-Ub-VS probe labelling (fragment/DMSO); higher = less target engagement (more negative = stronger competition), active = hit call of the paper (q ≤ 0.05, log2 ratio ≤ -1)
Settings in all cases: compound concentration: 200 uM; treatment time: 3 h
[1] = molecular target: T1, OTUD6B (UniProt Q8N6M0)
T1 sequence (whole entry): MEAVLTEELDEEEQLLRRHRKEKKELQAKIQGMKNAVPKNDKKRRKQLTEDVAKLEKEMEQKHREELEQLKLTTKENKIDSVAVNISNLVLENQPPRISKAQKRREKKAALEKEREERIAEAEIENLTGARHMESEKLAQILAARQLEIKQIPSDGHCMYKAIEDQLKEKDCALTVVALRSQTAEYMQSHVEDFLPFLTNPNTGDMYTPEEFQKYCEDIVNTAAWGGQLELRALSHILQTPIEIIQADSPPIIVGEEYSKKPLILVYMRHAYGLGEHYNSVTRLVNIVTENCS
In short: (§1)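 Each value is an average log2 ratio of fragment to vehicle, tested by unpaired t-test. The underlying Spectronaut label-free quantities were global-median-normalised, and only proteins with ≥2 unique peptides were included. Triplicate HEK293T lysate samples (495 µg) were exposed to fragment at 200 µM or vehicle for 3 h, then to Biotin-Ahx-Ub-VS at 0.5 µM final for 1 h, before NeutrAvidin enrichment of labelled DUBs, LysC and trypsin digestion, and diaPASEF LC-MS/MS.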

[2] = molecular target: T2, OTUD7B (UniProt Q6GQQ9)
T2 sequence (whole entry): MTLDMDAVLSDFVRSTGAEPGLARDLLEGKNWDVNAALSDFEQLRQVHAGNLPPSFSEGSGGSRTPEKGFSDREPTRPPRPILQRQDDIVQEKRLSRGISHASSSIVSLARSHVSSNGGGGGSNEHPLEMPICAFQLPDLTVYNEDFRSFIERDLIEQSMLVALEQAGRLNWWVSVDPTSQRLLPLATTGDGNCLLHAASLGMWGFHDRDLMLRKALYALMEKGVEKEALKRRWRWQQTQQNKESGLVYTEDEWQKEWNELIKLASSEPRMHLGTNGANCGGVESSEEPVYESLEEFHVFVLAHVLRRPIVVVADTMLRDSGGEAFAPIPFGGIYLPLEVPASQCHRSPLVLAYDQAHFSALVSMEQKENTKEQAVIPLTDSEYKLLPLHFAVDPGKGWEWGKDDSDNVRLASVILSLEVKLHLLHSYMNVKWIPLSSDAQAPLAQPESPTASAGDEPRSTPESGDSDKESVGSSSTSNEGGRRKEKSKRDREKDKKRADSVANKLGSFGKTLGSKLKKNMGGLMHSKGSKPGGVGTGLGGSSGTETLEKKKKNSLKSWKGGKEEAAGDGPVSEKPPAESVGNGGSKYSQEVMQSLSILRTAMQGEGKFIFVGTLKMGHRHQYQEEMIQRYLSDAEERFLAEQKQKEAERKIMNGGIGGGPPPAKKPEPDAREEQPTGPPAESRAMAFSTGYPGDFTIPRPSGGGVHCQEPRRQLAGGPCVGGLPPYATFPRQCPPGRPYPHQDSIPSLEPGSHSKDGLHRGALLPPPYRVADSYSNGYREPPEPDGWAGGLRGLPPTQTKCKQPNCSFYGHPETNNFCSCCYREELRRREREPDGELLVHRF
In short: as §1

[3] = molecular target: PRPF8 (UniProt Q6P2Q9)
In short: as §1

[4] = molecular target: T3, PSMD7 (UniProt P51665)
T3 sequence (whole entry): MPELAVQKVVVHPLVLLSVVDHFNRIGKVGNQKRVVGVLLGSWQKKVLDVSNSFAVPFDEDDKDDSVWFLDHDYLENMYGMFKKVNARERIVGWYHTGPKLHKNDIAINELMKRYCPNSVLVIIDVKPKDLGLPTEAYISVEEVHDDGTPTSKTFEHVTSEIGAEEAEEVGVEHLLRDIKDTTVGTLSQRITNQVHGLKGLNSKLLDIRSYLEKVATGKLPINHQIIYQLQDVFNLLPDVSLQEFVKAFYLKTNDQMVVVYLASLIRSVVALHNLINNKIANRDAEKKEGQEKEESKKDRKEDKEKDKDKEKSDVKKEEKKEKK
In short: as §1

[5] = molecular target: UCHL1 (UniProt P09936)
In short: as §1

[6] = molecular target: T4, UCHL3 (UniProt P15374)
T4 sequence (whole entry): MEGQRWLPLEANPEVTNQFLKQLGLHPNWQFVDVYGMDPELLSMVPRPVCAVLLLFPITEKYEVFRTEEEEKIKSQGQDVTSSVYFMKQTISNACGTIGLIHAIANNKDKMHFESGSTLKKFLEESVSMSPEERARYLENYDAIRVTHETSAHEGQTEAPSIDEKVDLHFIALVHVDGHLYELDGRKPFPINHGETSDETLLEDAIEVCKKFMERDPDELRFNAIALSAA
In short: as §1

[7] = molecular target: T5, UCHL5 (UniProt Q9Y5K5)
T5 sequence (whole entry): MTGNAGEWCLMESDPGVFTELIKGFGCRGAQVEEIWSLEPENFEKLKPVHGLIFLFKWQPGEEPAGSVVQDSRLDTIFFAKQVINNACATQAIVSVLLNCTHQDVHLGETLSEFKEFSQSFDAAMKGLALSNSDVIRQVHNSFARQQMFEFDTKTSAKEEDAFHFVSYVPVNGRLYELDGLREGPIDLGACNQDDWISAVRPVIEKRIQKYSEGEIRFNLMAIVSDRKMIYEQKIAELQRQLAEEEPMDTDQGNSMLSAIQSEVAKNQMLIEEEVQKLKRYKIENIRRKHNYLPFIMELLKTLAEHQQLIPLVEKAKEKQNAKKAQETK
In short: as §1

[8] = molecular target: USP10 (UniProt Q14694)
In short: as §1

[9] = molecular target: T6, USP15 (UniProt Q9Y4E8)
T6 sequence (whole entry): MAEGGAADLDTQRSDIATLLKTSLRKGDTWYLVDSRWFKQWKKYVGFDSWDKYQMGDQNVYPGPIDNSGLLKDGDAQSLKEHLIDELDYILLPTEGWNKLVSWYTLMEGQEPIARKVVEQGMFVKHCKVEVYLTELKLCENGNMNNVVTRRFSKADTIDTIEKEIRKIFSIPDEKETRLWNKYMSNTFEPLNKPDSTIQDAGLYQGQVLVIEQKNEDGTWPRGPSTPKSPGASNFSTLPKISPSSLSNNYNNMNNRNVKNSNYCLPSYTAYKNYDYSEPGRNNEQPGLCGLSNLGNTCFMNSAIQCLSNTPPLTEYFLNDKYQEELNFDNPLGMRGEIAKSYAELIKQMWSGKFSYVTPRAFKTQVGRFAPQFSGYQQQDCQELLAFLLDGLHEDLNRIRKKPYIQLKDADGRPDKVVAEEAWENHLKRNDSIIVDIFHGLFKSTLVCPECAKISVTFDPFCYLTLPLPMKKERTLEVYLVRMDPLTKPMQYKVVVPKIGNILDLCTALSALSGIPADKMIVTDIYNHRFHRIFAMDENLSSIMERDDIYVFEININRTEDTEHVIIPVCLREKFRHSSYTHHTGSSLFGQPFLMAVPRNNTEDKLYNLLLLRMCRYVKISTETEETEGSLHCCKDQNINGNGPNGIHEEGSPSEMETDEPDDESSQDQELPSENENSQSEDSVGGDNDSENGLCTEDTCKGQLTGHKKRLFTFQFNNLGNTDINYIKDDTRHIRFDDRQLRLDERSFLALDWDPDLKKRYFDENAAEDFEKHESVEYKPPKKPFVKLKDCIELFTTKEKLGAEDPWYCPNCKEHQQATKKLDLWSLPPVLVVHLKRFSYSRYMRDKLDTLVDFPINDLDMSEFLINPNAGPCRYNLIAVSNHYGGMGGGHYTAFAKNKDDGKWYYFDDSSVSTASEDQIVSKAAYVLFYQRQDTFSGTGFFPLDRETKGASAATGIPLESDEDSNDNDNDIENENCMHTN
In short: as §1

[10] = molecular target: USP16 (UniProt Q9Y5T5)
In short: as §1

Sequence of USP16 (Q9Y5T5 whole entry, looked up): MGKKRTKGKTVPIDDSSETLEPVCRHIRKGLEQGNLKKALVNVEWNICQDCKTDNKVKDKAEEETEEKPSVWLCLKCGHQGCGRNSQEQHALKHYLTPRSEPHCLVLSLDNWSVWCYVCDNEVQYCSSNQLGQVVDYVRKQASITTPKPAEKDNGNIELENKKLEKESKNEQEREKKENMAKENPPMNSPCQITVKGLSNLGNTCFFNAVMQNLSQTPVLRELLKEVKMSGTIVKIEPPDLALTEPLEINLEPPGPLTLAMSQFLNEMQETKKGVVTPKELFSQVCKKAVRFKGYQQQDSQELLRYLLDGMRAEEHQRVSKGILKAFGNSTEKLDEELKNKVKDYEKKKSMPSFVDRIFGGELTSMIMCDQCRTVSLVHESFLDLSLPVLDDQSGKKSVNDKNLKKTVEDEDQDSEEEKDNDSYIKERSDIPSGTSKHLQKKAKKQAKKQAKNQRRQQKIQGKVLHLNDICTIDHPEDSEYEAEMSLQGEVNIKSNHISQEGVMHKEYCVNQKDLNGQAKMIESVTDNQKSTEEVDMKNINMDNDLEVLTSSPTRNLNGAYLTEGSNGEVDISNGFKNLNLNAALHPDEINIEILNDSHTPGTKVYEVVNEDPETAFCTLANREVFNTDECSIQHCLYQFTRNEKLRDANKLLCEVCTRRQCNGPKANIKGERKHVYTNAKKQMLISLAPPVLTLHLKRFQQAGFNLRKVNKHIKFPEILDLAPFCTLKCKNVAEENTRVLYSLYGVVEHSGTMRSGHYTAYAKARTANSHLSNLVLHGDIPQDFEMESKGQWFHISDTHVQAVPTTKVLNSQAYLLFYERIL
Sequence of UCHL1 (P09936 whole entry, looked up): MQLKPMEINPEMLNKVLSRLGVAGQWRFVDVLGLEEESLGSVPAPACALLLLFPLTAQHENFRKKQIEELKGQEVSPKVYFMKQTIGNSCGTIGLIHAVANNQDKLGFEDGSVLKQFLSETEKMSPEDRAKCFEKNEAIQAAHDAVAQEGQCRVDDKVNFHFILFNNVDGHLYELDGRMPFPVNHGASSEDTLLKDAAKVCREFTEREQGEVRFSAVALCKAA
Sequence of USP10 (Q14694 whole entry): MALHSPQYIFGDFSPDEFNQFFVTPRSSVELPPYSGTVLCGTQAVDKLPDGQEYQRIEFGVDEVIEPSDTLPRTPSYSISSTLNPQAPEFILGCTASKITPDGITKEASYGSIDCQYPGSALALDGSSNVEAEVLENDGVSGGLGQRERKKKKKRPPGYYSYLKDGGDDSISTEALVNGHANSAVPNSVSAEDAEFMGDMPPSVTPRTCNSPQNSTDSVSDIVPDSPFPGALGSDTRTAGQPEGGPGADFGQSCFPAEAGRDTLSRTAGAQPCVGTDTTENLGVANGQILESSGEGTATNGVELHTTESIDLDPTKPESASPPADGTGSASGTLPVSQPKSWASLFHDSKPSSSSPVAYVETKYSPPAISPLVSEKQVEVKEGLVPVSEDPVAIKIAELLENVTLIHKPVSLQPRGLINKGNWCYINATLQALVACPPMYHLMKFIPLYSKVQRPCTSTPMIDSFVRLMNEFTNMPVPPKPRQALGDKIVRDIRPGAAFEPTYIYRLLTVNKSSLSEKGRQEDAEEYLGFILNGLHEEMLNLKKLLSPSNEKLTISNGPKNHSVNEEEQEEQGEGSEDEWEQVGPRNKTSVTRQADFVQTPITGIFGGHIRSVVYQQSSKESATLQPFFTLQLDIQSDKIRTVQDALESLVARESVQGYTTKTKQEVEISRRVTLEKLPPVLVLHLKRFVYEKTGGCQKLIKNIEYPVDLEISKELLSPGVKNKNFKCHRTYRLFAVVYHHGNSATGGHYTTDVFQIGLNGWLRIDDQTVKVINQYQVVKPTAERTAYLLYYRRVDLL

## CC1(NC(=O)CCl)CCS(=O)(=O)C1 (stereo not given)
[1]
  log2 ratio of Biotin-Ahx-Ub-VS probe labelling: -0.893
[2]
  log2 ratio of Biotin-Ahx-Ub-VS probe labelling: -1.2 (active)
[3]
  log2 ratio of Biotin-Ahx-Ub-VS probe labelling: -0.0055
[4]
  log2 ratio of Biotin-Ahx-Ub-VS probe labelling: 0.0653
[5]
  log2 ratio of Biotin-Ahx-Ub-VS probe labelling: -2.03 (active)
[6]
  log2 ratio of Biotin-Ahx-Ub-VS probe labelling: -0.392
[7]
  log2 ratio of Biotin-Ahx-Ub-VS probe labelling: -0.974
[8]
  log2 ratio of Biotin-Ahx-Ub-VS probe labelling: -0.235
[9]
  log2 ratio of Biotin-Ahx-Ub-VS probe labelling: -0.845
[10]
  log2 ratio of Biotin-Ahx-Ub-VS probe labelling: 0.0352

Reference: the supplement of paper PMC11732987, “Enantioselective OTUD7B fragment discovery through chemoproteomics screening and high-throughput optimisation” (Communications Chemistry, 2025)
